# Reference: ChEMBL document CHEMBL1157539, “Thousands of chemical starting points for antimalarial lead identification” (Nature, 2010)
# Tested on: Plasmodium falciparum
# Assay: GSK_TCMDC: Inhibition of Plasmodium falciparum Dd2 in whole red blood cells, using parasite LDH activity as an index of growth. Test compounds present at 2uM
# Assay type: functional
row,SMILES,Inhibition
1,CN1CCN(c2ccc(Nc3ncc(C#N)c(Nc4ccccc4C(N)=O)n3)cc2)CC1.Cl,93%
2,COc1ccc2nccc([C@@H](O)CN3CCC(NCc4cnc5c(c4)NC(=O)CS5)CC3)c2c1.O=C(O)C(=O)O,29%
3,Cc1cc(Nc2nc(Nc3cccc(Cl)c3)nc3ccccc23)n[nH]1,95%

# Tested on: HepG2
# Assay: GSK_TCMDC: Percent inhibition of human HepG2 cell line. Test compounds present at 10uM.
# Assay type: functional
row,SMILES,Inhibition
1,COc1cc(NC(=O)c2nn(CCCN3CCC(N4CCCC4)CC3)cc2-c2ccc(Cl)c(Cl)c2)cc(OC)c1OC,76%
2,O=C(CCCCCNC(=O)c1ccc(O)c(-c2ccc(Cl)c(Cl)c2)c1)NC1CCCc2ccccc21 (stereo not drawn),0%
3,Cc1cc(N[C@@H](Cc2ccccc2)C(=O)NCc2cccc(F)c2)nc(NCCc2ccccc2)n1.O=C(O)C(F)(F)F,7%
4,CN(CCCCCNC(=O)/C=C/c1ccc(Cl)c(Cl)c1)CCCCc1c[nH]c2ccccc12,17%
5,O=C(/C=C/c1ccc(C(F)(F)F)cc1)NCCCCCN1CCCN(C(=O)Nc2cccc(Cl)c2)CC1,16%
6,CCCCCCCCOc1ccc(N2C(N)=NC(N)=NC2(C)C)cc1.Cl,31%
7,COc1cc2nc(N3CCN(C(=O)c4c(Cl)nsc4-c4ccccc4Cl)CC3)nc(N)c2cc1OC.O=C(O)C(F)(F)F,57%
8,O=C(Nc1ccc2c(c1)CCN2C1CCN(Cc2ccc(O)cc2)C1)c1ccco1 (stereo not drawn),0%
9,CCCN1CCN(CCCNc2c3ccccc3nc3ccccc23)CC1.Cl,36%
10,CN1CCN(Cc2ccc(-c3cc4c(Nc5ccc(OCc6cccc(F)c6)c(Cl)c5)ncnc4s3)[nH]2)CC1,23%
11,N#Cc1cc(C(=O)c2cc(Cl)ccc2O)cn(-c2cccc(C(F)(F)F)c2)c1=O,0%
12,CCN(CC)/C(=N/C(=N)NCc1cccc(Cl)c1)NCCCCCCN/C(=N\C(=N)NCc1cccc(Cl)c1)N(CC)CC,17%
13,Cl.Oc1ccc2ccccc2c1CNC1CCCCCC1,9%
14,COc1cccc(NC(=O)[C@H](C(C)C)n2c(=O)[nH]c3ccccc3c2=O)c1,0%
15,CC(=O)Nc1ccc(CN(Cc2ccc(F)cc2)Cc2cccc(Oc3ccccc3)c2)cc1,0%
16,O=C(O)C(F)(F)F.OCC1CCN(Cc2cccc(-c3ccc(-c4nc5cc(C(F)(F)F)ccc5[nH]4)cc3)c2)CC1,25%
17,Fc1cccc(Cl)c1-c1nc(NCCC(c2ccccc2)c2ccccc2)no1,4%
18,Cc1cccc2nc(-c3ccc(-c4cccc(C(=O)NCCc5cn(C)cn5)c4)s3)[nH]c12,27%

row,SMILES,Inhibition
1,CN(C)CCNCc1cccc(-c2cccc(-c3nc4ccccc4[nH]3)c2)c1.O=C(O)C(F)(F)F,7%
2,Cc1cc(F)ccc1C1CCN(CCCCNC(=O)c2ccc(NC(=O)c3ccc(Cl)cc3)cc2)CC1,19%
3,COc1ccc2nccc([C@@H](O)CN3CCC(NCCNc4cccc(F)c4)CC3)c2c1.CS(=O)(=O)O,11%
4,NC1=NC(c2ccccc2)(c2ccccc2)C(=O)N1CCOc1ccccc1,42%
5,OC(CNc1ccnc(Nc2ccc(Cl)cc2)n1)c1ccc(C(F)(F)F)cc1 (stereo not drawn),0%
6,CN(C)CCCOc1ccccc1CN1CC[C@H](NC(=O)c2ccc(Cl)c(Cl)c2)C1.O=C(O)C(F)(F)F,42%
7,Cc1ccc(OC2CCN(CCCCC3(C)C(=O)Nc4ccccc43)CC2)cc1.Cl (stereo not drawn),63%
8,CCOc1ccc(C(C)NC(=O)c2cc(Cl)ccc2OC)cc1OCC (stereo not drawn),0%
9,COc1ccc(-c2cccc(NC(=O)c3cccc(C#N)c3)c2)cc1CN(C)CCO.O=C(O)C(F)(F)F,28%
10,CN(C)CCN(C)Cc1ccc(-c2ccc(NC(=O)c3cccc(C#N)c3)cc2)cc1.O=C(O)C(F)(F)F,20%
11,Cc1cc2ncc(C(N)=O)c(Nc3ccc(N4CCOCC4)cc3)c2cc1S(C)(=O)=O.Cl,0%
12,CN(c1ncc(-c2cccc(CNCc3ccccc3O)c2)cn1)C1CCCCC1,12%
13,COCCN1CCC(C(=O)NCC(C)(C)c2nc(-c3ccc(Br)c(O)c3)c(-c3ccncc3)[nH]2)CC1.Cl,0%
14,CSc1cccc(NC(=O)Nc2ccc(I)c(OCCN(C)C)c2)c1,14%
15,CCOC(=O)NC1=NC(=N)N(OCCCOc2cc(Cl)c(Cl)cc2Cl)C(C)(C)N1,63%
16,O=C(Nc1cccc(N2CCC(NCc3cnn(-c4cccc(F)c4)c3)CC2)c1)c1ccncc1,50%
17,O=C(C=Cc1ccc(Cl)c(Cl)c1)NCCCCCN1CCC(CCNC(=O)/C=C/c2ccccc2)CC1,25%
